Most compounds without a hit are left out; they make up all but 32% or so of the library.
PostGolgi ctrl: yeast control strain growth, post-Golgi counter-screen; efflux-deficient yeast background strain, growth absorbance A615, 16 h; actives 5% (n = 98,000); AID 738; inhibition, % at 10 µM
CYP2C19 activ: activators of human cytochrome P450 2C19. P33261. 96,000 tested, under 10 active. recombinant CYP2C19, luciferin-H EGE luminescence; hits give high values; 0 = fully inhibited enzyme, 1 = untreated enzyme. activation factor at 5 µM;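 active = activation factor of at least 2 at 5 µM in the primary screen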
Target sequence (P33261 whole entry, looked up): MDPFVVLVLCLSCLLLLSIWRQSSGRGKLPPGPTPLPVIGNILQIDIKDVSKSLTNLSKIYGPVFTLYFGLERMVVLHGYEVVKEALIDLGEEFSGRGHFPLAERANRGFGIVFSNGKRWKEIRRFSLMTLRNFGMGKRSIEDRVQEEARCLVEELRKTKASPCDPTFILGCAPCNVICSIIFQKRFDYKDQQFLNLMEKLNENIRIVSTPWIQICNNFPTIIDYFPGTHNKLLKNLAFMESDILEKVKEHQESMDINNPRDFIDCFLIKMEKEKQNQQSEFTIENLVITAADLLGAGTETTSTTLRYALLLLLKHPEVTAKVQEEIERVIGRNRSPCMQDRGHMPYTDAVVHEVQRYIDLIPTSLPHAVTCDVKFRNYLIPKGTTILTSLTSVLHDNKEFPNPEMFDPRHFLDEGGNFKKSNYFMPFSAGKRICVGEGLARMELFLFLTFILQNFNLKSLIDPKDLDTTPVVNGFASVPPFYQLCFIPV
CYP2C9 activ: CYP2C9 (human) activation. actives 1.4% (n = 96,000). recombinant CYP2C9, luciferin-H conversion, luminescence; hits give high values; factor 1 = untreated enzyme, 0 = blocked. activation factor at 5 µM. AID 1024;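 active = activation factor of 2 or more for CYP2C9 at a 5 µM dose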
PostGolgi yeast: growth inhibition of a yeast mutant, post-Golgi transport screen. post-Golgi transport phenotypic cell assay. inhibition, % at 10 µM. actives 0.9% (n = 98,000). AID 739;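 note: yeast cells grown in 1536-well plates; yeast grown about 18 h at 30C before absorbance read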
CYP2C19 inh: blocks human cytochrome P450 2C19; inhibition, % at 5 µM; AID 778; P33261; CYP2C19 Supersomes, luciferin-H EGE luminescence, 30 min; actives 21% (n = 96,000);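 active = CYP2C19 inhibition above a set limit at 5 µM in the primary screen, cut at about 50% in these data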
CYP2C9 inh: blocks human cytochrome P450 2C9. CYP2C9 Supersomes, luciferin-H conversion, luminescence. inhibition, % at 5 µM. actives 20% (n = 96,000). AID 777;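 active = blocking of liver enzyme CYP2C9 beyond about 50% at 5 µM, limit read from the data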
Large screens that a line does not name were inactive. Cut-off read from the data, not from the text of the source, unless noted: active = inhibition above about 30%; inactive = the rest.

N=c1c(S(=O)(=O)c2ccc(Cl)cc2)cc2c(=O)n3ccccc3nc2n1CCN1CCOCC1	CYP2C9 inh 59
CCNC(=O)CCn1nc(-c2ccc(Cl)cc2)c2ccccc2c1=O	CYP2C19 inh 65
CCCOc1ccc(C2C(=O)N(C3CCCCCC3)CC(=O)N2Cc2ccco2)cc1OC (stereo unspecified)	none
COc1ccc(CSCC(=O)N/N=C/c2ccc(OCC(=O)NCc3ccco3)cc2)cc1	CYP2C19 inh 58, CYP2C9 inh 70
COCCn1c(SCC(=O)c2cccc(OC)c2)nnc1-c1ccco1	none
CC(C)(C)C1CCc2[nH]nc(C(=O)O)c2C1 (stereo unspecified)	none
CC(=O)c1cc2c(cc1NC(=O)c1cnc(C)cn1)OCO2	none
CC(NS(=O)(=O)c1cccc(Cl)c1)C(=O)Nc1ccc(-c2nc3ccccc3s2)cc1 (stereo unspecified)	none
O=C(OCc1c(F)cccc1Cl)c1cnccn1	none
O=S(=O)(NC1CCCC1)c1ccc(S(=O)(=O)N2CCc3ccccc32)cc1	none (no result: CYP2C19 activ, CYP2C9 activ, CYP2C19 inh, CYP2C9 inh)
N#Cc1ccc(-c2cccnc2)nc1SCc1ccc(Cl)cc1Cl	CYP2C9 inh 56
COC(=O)c1cc(S(=O)(=O)n2nc(C)c(Br)c2C)c(Cl)cc1Cl	CYP2C19 inh 73
CCN1C(=O)C(CC(=O)Nc2ccc(OC)cc2)N(Cc2cccnc2)C1=S (stereo unspecified)	CYP2C19 inh 64.9
CC1=C(C(=O)Nc2ccc(F)cc2)C(c2ccncc2)C2=C(CCCC2=O)N1 (stereo unspecified)	none (no result: CYP2C19 activ, CYP2C9 activ, CYP2C19 inh, CYP2C9 inh)
COc1cc(C2c3c(oc4ccccc4c3=O)C(=O)N2c2ccc(C)cn2)ccc1O (stereo unspecified)	CYP2C9 inh 68
CCOC(=O)C1=C(C)Nc2nc(SCc3cccnc3)nn2C1c1ccc(OC)cc1 (stereo unspecified)	CYP2C9 inh 66
COc1ccc(NC(=O)c2nc3nccc(C)n3n2)cn1	none
O=C(O)c1ccccc1S(=O)(=O)c1ccccc1CO	none
Cc1ccc(N(C(=O)c2csnn2)C(C(=O)NC(C)(C)C)c2cccs2)cc1 (stereo unspecified)	CYP2C19 inh 77
O=C(Nc1cnn(C23CC4CC(CC(C4)C2)C3)c1)c1cnn2cccnc12	none
N#C/C(C(N)=O)=c1/ccc2c(c1)N1C3=C(CCCC3)CC3CCCCC31N=2 (stereo unspecified)	CYP2C19 inh 54, CYP2C9 inh 89
Cc1ccc(C(C)C)cc1S(=O)(=O)NCc1cccnc1	CYP2C19 inh 78, CYP2C9 inh 62
CC(C)CCN1CCNC(=O)C1CC(=O)Nc1ccc(F)cc1 (stereo unspecified)	none
CCOC(=O)CNS(=O)(=O)c1cc(-c2n[nH]c(=O)c3ccccc23)ccc1C	CYP2C19 inh 50, CYP2C9 inh 65
CCc1nc(SCC(=O)N2CCC(C)CC2)c2c(=O)n(C)c(=O)n(C)c2n1	none (no result: CYP2C19 activ, CYP2C9 activ, CYP2C19 inh, CYP2C9 inh)
O=C1CC(c2ccc3c(c2)OCO3)Sc2nc3ccccc3n21 (stereo unspecified)	CYP2C19 inh 60, CYP2C9 inh 64
COc1ccccc1N(C(=O)c1ccco1)C(C(=O)NC1CCCC1)c1cccnc1 (stereo unspecified)	none
CCc1ccc(C(=O)NC(CC(C)C)C(=O)O)cc1 (stereo unspecified)	none
CSc1nnc2c(n1)OC(C1CC=C(C)CC1)Nc1ccccc1-2 (stereo unspecified)	none (no result: PostGolgi ctrl, PostGolgi yeast)
CNC(=O)CN1C(=O)c2cccc3cccc1c23	none
COc1ccc(S(=O)(=O)N2CCN(CC(=O)Nc3cc(C(F)(F)F)ccc3Cl)CC2)cc1	none (no result: CYP2C19 activ, CYP2C9 activ, CYP2C19 inh, CYP2C9 inh)
CCCCCCn1c(COc2ccccc2F)nnc1SCC(=O)N1c2ccccc2NC(=O)C1(C)C	none
Cc1cccc(S(=O)(=O)c2c(N)n(/N=C/c3ccccc3)c3nc4ccccc4nc23)c1	CYP2C9 inh 55
CC(O)(CS(=O)(=O)Cc1ccccc1)C(=O)Nc1cccc(C(F)(F)F)c1 (stereo unspecified)	none
CCOC(=O)C1CCCN(C(=O)Cn2nc(Cc3cccnc3)c3ccccc3c2=O)C1 (stereo unspecified)	none
O=C(NCCN1CCOCC1)c1csc2c1CCCCC2	none
O=C(CCSc1nc(-c2ccco2)cc(C(F)(F)F)n1)NCc1ccccn1	CYP2C19 inh 78, CYP2C9 inh 69
Cc1ccc(-c2nc(-c3ccccc3)no2)cc1	CYP2C19 inh 66
COc1cccc(C2=NOC(C(=O)N3CCN(Cc4ccccc4)CC3)C2)c1OC (stereo unspecified)	CYP2C9 activ 2.1
CN(C)CCN1C(=O)C(=O)/C(=C(/O)c2ccc(OCc3ccccc3)cc2)C1c1ccncc1 (stereo unspecified)	none
Cc1cc(C)c(C)c(S(=O)(=O)N2CCN(CC(=O)NC(=O)NCc3ccccc3)CC2)c1C	none
Cc1cccc(C(=O)N/N=C/c2ccc(OCC(=O)N3CCCCC3)cc2)c1	none
Cc1ccc(S(=O)(=O)NC(CC(=O)N2CCc3ccccc32)c2ccco2)cc1 (stereo unspecified)	none
O=C(CSc1ccc2nnc(-c3ccncc3)n2n1)N1CCc2ccccc21	CYP2C9 inh 50 (no result: PostGolgi ctrl, PostGolgi yeast)
O=C(NC1CCCCCCC1)C1CCCN(S(=O)(=O)c2cnc[nH]2)C1 (stereo unspecified)	CYP2C19 inh 87.1, CYP2C9 inh 54.8
N#Cc1cc2c(nc1SCC(=O)N1CCCCC1)CCCC2	none
CCCCc1ccc(NS(=O)(=O)c2cccs2)cc1	PostGolgi ctrl 37, CYP2C9 inh 59
O=C(CSCc1ccccc1)N/N=C/c1ccccc1OCc1ccccc1	CYP2C9 inh 60.2
COc1ccc(-c2nnc(SCC(=O)N(Cc3ccccc3)C(C)(C)C)o2)cc1OC	none
COCCn1c(=NC(=O)CSC(C)=O)sc2cc(OC)ccc21	none
COc1ccc(S(=O)(=O)NCC(c2cccnc2)N2CCN(c3ccccc3)CC2)cc1C (stereo unspecified)	CYP2C19 inh 73, CYP2C9 inh 86
CCOC(=O)Cc1cc(OC)c(OC)cc1Cc1cc(OC)c(OC)cc1CC(=O)OCC	CYP2C19 inh 55
Cc1ccc(-c2c(C#N)c(N)nc3c2CCCCC3)o1	CYP2C19 inh 53.1, CYP2C9 inh 50.4
O=C(NC1CCCCC1)/C(=N\O)c1ccccn1	none
COc1ccc(C(=O)n2c(-c3ccco3)nc3ccccc32)cc1	PostGolgi ctrl 33, CYP2C19 inh 54, CYP2C9 inh 61
CCOC(=O)Cc1csc(NC(=O)c2ccc(C)o2)n1	CYP2C19 inh 73, CYP2C9 inh 72
COC(=O)c1cc(NS(=O)(=O)c2ccc3c(c2)CCC(=O)N3)cc(C(=O)OC)c1	CYP2C19 inh 68, CYP2C9 inh 57
COc1cccc(CNC(=O)C2CCCN(S(=O)(=O)c3c(C)n[nH]c3C)C2)c1 (stereo unspecified)	none
CC(=O)OC(Cn1ccnc1)c1ccccc1 (stereo unspecified)	none
COc1cccc(C(=O)Nc2c(C)n[nH]c2C)c1	none

Screens (PubChem BioAssay)
